Experimental data: article PMC11006913
Where a chain is given by its changes, count along the chain named.

Key:
Assay in all cases: PBM; 200 nM protein, PBS
Conditions in all cases: dsDNA, one strand shown
HOXB9 [1] = target: HOXB9 (Homo sapiens, UniProt P17482 171-250, T197M)
HOXC10 [2] = target: HOXC10 (Homo sapiens, UniProt Q9NYD6 254-340)
HOXC10 [3] = target: HOXC10 (Homo sapiens, UniProt Q9NYD6 254-340, K271E)
HOXB9 [4] = target: HOXB9 (Homo sapiens, UniProt P17482 171-250)
MSX2 [5] = target: MSX2 (Homo sapiens, UniProt P35548 130-214, R199I)
Chain of MSX2 (Homo sapiens, UniProt P35548 130-214, R199I) (P35548 130-214 R199I): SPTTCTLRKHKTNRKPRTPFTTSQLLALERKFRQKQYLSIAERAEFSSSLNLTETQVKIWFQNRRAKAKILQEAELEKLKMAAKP

ALX3 [6] = target: ALX3 (Homo sapiens, UniProt O95076 139-225, N203Q)
Chain of ALX3 (Homo sapiens, UniProt O95076 139-225, N203Q) (O95076 139-225 N203Q): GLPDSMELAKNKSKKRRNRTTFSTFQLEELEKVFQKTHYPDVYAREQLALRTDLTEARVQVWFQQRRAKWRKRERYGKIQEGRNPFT

MSX2 [7] = target: MSX2 (Homo sapiens, UniProt P35548 130-214)
Chain of MSX2 (Homo sapiens, UniProt P35548 130-214) (P35548 130-214): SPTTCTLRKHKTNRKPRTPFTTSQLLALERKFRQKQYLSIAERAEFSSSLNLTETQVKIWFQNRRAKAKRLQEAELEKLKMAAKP

ALX3 [8] = target: ALX3 (Homo sapiens, UniProt O95076 139-225)
Chain of ALX3 (Homo sapiens, UniProt O95076 139-225) (O95076 139-225): as the sequence (O95076 139-225 N203Q) above, with Q65N counted along it

ALX3 [9] = target: ALX3 (Homo sapiens, UniProt O95076 139-225, L168Q)
Chain of ALX3 (Homo sapiens, UniProt O95076 139-225, L168Q) (O95076 139-225 L168Q): as the sequence (O95076 139-225 N203Q) above, with L30Q, Q65N counted along it

HOXB9 [10] = target: HOXB9 (Homo sapiens, UniProt P17482 171-250, R186Q)
Chain of HOXB9 (Homo sapiens, UniProt P17482 171-250, R186Q) (P17482 171-250 R186Q): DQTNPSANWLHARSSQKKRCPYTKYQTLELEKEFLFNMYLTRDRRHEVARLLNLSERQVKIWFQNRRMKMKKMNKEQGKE

ALX3 [11] = target: ALX3 (Homo sapiens, UniProt O95076 139-225, L168V)
Chain of ALX3 (Homo sapiens, UniProt O95076 139-225, L168V) (O95076 139-225 L168V): as the sequence (O95076 139-225 N203Q) above, with L30V, Q65N counted along it

MSX2 [12] = target: MSX2 (Homo sapiens, UniProt P35548 130-214, F161Y)
Chain of MSX2 (Homo sapiens, UniProt P35548 130-214, F161Y) (P35548 130-214 F161Y): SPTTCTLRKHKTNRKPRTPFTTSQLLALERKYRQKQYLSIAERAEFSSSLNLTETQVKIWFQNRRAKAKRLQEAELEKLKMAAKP

ALX3 [13] = target: ALX3 (Homo sapiens, UniProt O95076 139-225, N203S)
Chain of ALX3 (Homo sapiens, UniProt O95076 139-225, N203S) (O95076 139-225 N203S): as the sequence (O95076 139-225 N203Q) above, with Q65S counted along it

NKX3-2 [14] = target: NKX3-2 (Homo sapiens, UniProt P78367 192-278, P234S)
Chain of NKX3-2 (Homo sapiens, UniProt P78367 192-278, P234S) (P78367 192-278 P234S): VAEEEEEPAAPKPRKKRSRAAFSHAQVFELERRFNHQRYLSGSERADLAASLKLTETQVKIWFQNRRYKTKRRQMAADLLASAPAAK

NKX3-2 [15] = target: NKX3-2 (Homo sapiens, UniProt P78367 192-278)
Chain of NKX3-2 (Homo sapiens, UniProt P78367 192-278) (P78367 192-278): as the sequence (P78367 192-278 P234S) above, with S43P counted along it

HOXA7 [16] = target: HOXA7 (Homo sapiens, UniProt P31268 116-202)
Chain of HOXA7 (Homo sapiens, UniProt P31268 116-202) (P31268 116-202): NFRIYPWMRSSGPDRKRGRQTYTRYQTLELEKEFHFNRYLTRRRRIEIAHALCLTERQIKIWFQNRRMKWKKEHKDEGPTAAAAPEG

HOXA7 [17] = target: HOXA7 (Homo sapiens, UniProt P31268 116-202, W177C)
Chain of HOXA7 (Homo sapiens, UniProt P31268 116-202, W177C) (P31268 116-202 W177C): as the sequence (P31268 116-202) above, with W62C counted along it

PRRX1 [18] = target: PRRX1 (Homo sapiens, UniProt P54821 80-166, F113S)
Chain of PRRX1 (Homo sapiens, UniProt P54821 80-166, F113S) (P54821 80-166 F113S): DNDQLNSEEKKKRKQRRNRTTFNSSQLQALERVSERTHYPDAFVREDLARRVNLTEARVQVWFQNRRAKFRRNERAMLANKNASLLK

HOXD13 [19] = target: HOXD13 (Homo sapiens, UniProt P35453 263-343, T313R)
Chain of HOXD13 (Homo sapiens, UniProt P35453 263-343, T313R) (P35453 263-343 T313R): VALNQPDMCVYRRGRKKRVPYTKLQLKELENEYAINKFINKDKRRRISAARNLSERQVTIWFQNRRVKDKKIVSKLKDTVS

HOXD13 [20] = target: HOXD13 (Homo sapiens, UniProt P35453 263-343)
Chain of HOXD13 (Homo sapiens, UniProt P35453 263-343) (P35453 263-343): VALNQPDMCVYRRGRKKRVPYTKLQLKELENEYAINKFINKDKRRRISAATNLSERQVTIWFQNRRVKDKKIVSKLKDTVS

HOXD13 [21] = target: HOXD13 (Homo sapiens, UniProt P35453 263-343, T313A)
Chain of HOXD13 (Homo sapiens, UniProt P35453 263-343, T313A) (P35453 263-343 T313A): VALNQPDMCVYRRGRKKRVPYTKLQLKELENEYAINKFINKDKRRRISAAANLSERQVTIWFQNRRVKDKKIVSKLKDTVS

PRRX1 [22] = target: PRRX1 (Homo sapiens, UniProt P54821 80-166)
Chain of PRRX1 (Homo sapiens, UniProt P54821 80-166) (P54821 80-166): as the sequence (P54821 80-166 F113S) above, with S34F counted along it

HOXC9 [23] = target: HOXC9 (Homo sapiens, UniProt P31274 178-260, K195R)
Chain of HOXC9 (Homo sapiens, UniProt P31274 178-260, K195R) (P31274 178-260 K195R): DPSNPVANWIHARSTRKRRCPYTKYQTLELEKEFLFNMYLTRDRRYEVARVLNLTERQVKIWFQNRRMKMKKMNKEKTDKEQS

HOXC9 [24] = target: HOXC9 (Homo sapiens, UniProt P31274 178-260)
Chain of HOXC9 (Homo sapiens, UniProt P31274 178-260) (P31274 178-260): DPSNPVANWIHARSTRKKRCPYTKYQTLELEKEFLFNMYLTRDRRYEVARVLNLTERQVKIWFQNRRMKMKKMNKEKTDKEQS

HOXC9 [25] = target: HOXC9 (Homo sapiens, UniProt P31274 178-260, R193K)
Chain of HOXC9 (Homo sapiens, UniProt P31274 178-260, R193K) (P31274 178-260 R193K): as the sequence (P31274 178-260) above, with R16K counted along it

HOXC9 [26] = target: HOXC9 (Homo sapiens, UniProt P31274 178-260, R222W)
Chain of HOXC9 (Homo sapiens, UniProt P31274 178-260, R222W) (P31274 178-260 R222W): as the sequence (P31274 178-260) above, with R45W counted along it

PAX4 [27] = target: T1, PAX4 (Homo sapiens, UniProt O43316 9-242, R200K)
T1 sequence: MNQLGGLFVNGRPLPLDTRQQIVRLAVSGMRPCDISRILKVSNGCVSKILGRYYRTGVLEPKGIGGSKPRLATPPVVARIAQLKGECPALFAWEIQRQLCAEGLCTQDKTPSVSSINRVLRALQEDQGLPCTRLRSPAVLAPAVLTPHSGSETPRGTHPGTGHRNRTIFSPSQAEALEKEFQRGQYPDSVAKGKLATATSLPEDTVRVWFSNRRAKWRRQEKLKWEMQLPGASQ

PAX4 [28] = target: T2, PAX4 (Homo sapiens, UniProt O43316 9-242)
T2 sequence: T1 sequence with K192R

PAX4 [29] = target: T3, PAX4 (Homo sapiens, UniProt O43316 9-242, R200Q)
T3 sequence: T1 sequence with K192Q

PAX4 [30] = target: T4, PAX4 (Homo sapiens, UniProt O43316 9-242, F177V)
T4 sequence: T1 sequence with F169V, K192R

PAX4 [31] = target: T5, PAX4 (Homo sapiens, UniProt O43316 9-242, F177Y)
T5 sequence: T1 sequence with F169Y, K192R

PROP1 [32] = target: PROP1 (Homo sapiens, UniProt O75360 56-141)
Chain of PROP1 (Homo sapiens, UniProt O75360 56-141) (O75360 56-141): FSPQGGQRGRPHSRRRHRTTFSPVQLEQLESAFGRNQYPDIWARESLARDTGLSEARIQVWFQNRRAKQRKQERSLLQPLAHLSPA

PROP1 [33] = target: PROP1 (Homo sapiens, UniProt O75360 56-141, R99H)
Chain of PROP1 (Homo sapiens, UniProt O75360 56-141, R99H) (O75360 56-141 R99H): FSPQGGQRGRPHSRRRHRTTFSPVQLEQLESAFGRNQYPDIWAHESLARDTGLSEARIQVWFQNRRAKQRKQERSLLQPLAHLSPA

PROP1 [34] = target: PROP1 (Homo sapiens, UniProt O75360 56-141, F88S)
Chain of PROP1 (Homo sapiens, UniProt O75360 56-141, F88S) (O75360 56-141 F88S): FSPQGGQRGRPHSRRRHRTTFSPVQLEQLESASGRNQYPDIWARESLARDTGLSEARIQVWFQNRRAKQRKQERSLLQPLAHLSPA

PAX4 [35] = target: T6, PAX4 (Homo sapiens, UniProt O43316 9-242, R227W)
T6 sequence: T1 sequence with K192R, R219W

ALX4 [36] = target: ALX4 (Homo sapiens, UniProt Q9H161 200-286)
Chain of ALX4 (Homo sapiens, UniProt Q9H161 200-286) (Q9H161 200-286): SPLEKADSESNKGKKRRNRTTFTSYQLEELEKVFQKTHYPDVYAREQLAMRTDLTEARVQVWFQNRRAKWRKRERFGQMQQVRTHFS

ALX4 [37] = target: ALX4 (Homo sapiens, UniProt Q9H161 200-286, Q225E)
Chain of ALX4 (Homo sapiens, UniProt Q9H161 200-286, Q225E) (Q9H161 200-286 Q225E): as the sequence (Q9H161 200-286) above, with Q26E counted along it

Chain of HOXC10 (Homo sapiens, UniProt Q9NYD6 254-340, K271E) (Q9NYD6 254-340 K271E): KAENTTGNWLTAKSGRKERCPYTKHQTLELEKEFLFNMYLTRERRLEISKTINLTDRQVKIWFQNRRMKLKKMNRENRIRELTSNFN
Chain of HOXB9 (Homo sapiens, UniProt P17482 171-250, T197M) (P17482 171-250 T197M): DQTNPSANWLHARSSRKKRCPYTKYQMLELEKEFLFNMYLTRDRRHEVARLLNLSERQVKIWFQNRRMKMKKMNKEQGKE
Chain of HOXB9 (Homo sapiens, UniProt P17482 171-250) (P17482 171-250): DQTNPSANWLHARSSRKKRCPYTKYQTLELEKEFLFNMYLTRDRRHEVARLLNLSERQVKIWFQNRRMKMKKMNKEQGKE
Chain of HOXC10 (Homo sapiens, UniProt Q9NYD6 254-340) (Q9NYD6 254-340): as the sequence (Q9NYD6 254-340 K271E) above, with E18K counted along it

**Q.** AGTCGTTA was tested. Which binding signal (HOXB9 [1]) did it give?
**A.** 10 upbm affinity estimate (log intensity, higher = more binding, comparable within an allelic series)

**Q.** And the binding signal (HOXC10 [2])?
**A.** 12.2 upbm affinity estimate (log intensity, higher = more binding, comparable within an allelic series)

**Q.** What about the binding signal (HOXC10 [3]) of the same sequence?
**A.** 12.1 upbm affinity estimate (log intensity, higher = more binding, comparable within an allelic series)

**Q.** Which binding signal (HOXB9 [1]) does the source give for CTCACGGC here?
**A.** 8.44 upbm affinity estimate (log intensity, higher = more binding, comparable within an allelic series)

**Q.** And the binding signal (HOXC10 [2])?
**A.** 10 upbm affinity estimate (log intensity, higher = more binding, comparable within an allelic series)

**Q.** What about the binding signal (HOXB9 [4]) of the same sequence?
**A.** 8.41 upbm affinity estimate (log intensity, higher = more binding, comparable within an allelic series)

**Q.** And the binding signal (MSX2 [5])?
**A.** 9.58 upbm affinity estimate (log intensity, higher = more binding, comparable within an allelic series)

**Q.** What about the binding signal (ALX3 [6]) of the same sequence?
**A.** 7.72 upbm affinity estimate (log intensity, higher = more binding, comparable within an allelic series)

**Q.** And the binding signal (HOXC10 [3])?
**A.** 10 upbm affinity estimate (log intensity, higher = more binding, comparable within an allelic series)

**Q.** What about the binding signal (MSX2 [7]) of the same sequence?
**A.** 9.43 upbm affinity estimate (log intensity, higher = more binding, comparable within an allelic series)

**Q.** And the binding signal (ALX3 [8])?
**A.** 7.47 upbm affinity estimate (log intensity, higher = more binding, comparable within an allelic series)

**Q.** And the binding signal (ALX3 [9])?
**A.** 7.78 upbm affinity estimate (log intensity, higher = more binding, comparable within an allelic series)

**Q.** And the binding signal (HOXB9 [10])?
**A.** 8.46 upbm affinity estimate (log intensity, higher = more binding, comparable within an allelic series)

**Q.** And the binding signal (ALX3 [11])?
**A.** 7.81 upbm affinity estimate (log intensity, higher = more binding, comparable within an allelic series)

**Q.** And the binding signal (MSX2 [12])?
**A.** 9.43 upbm affinity estimate (log intensity, higher = more binding, comparable within an allelic series)

**Q.** And the binding signal (ALX3 [13])?
**A.** 7.72 upbm affinity estimate (log intensity, higher = more binding, comparable within an allelic series)

**Q.** GGCAGACC was tested. Which binding signal (HOXB9 [1]) did it give?
**A.** 8.55 upbm affinity estimate (log intensity, higher = more binding, comparable within an allelic series)

**Q.** What about the binding signal (HOXC10 [2]) of the same sequence?
**A.** 10.1 upbm affinity estimate (log intensity, higher = more binding, comparable within an allelic series)

**Q.** What about the binding signal (HOXB9 [4]) of the same sequence?
**A.** 8.57 upbm affinity estimate (log intensity, higher = more binding, comparable within an allelic series)

**Q.** And the binding signal (HOXC10 [3])?
**A.** 10.1 upbm affinity estimate (log intensity, higher = more binding, comparable within an allelic series)

**Q.** What about the binding signal (HOXB9 [10]) of the same sequence?
**A.** 8.65 upbm affinity estimate (log intensity, higher = more binding, comparable within an allelic series)

**Q.** And the binding signal (NKX3-2 [14])?
**A.** 10.4 upbm affinity estimate (log intensity, higher = more binding, comparable within an allelic series)

**Q.** And the binding signal (NKX3-2 [15])?
**A.** 10.3 upbm affinity estimate (log intensity, higher = more binding, comparable within an allelic series)

**Q.** What does the source list for CTAGGCTC?
**A.** binding signal (HOXB9 [1]): 8.49 upbm affinity estimate (log intensity, higher = more binding, comparable within an allelic series); binding signal (HOXA7 [16]): 8.33 upbm affinity estimate (log intensity, higher = more binding, comparable within an allelic series); binding signal (HOXB9 [4]): 8.52 upbm affinity estimate (log intensity, higher = more binding, comparable within an allelic series); binding signal (HOXB9 [10]): 8.53 upbm affinity estimate (log intensity, higher = more binding, comparable within an allelic series); binding signal (HOXA7 [17]): 8.41 upbm affinity estimate (log intensity, higher = more binding, comparable within an allelic series)

**Q.** Which results are given for ACCGGCAG?
**A.** binding signal (HOXB9 [1]): 8.5 upbm affinity estimate (log intensity, higher = more binding, comparable within an allelic series); binding signal (PRRX1 [18]): 9.27 upbm affinity estimate (log intensity, higher = more binding, comparable within an allelic series); binding signal (HOXB9 [4]): 8.43 upbm affinity estimate (log intensity, higher = more binding, comparable within an allelic series); binding signal (MSX2 [5]): 9.63 upbm affinity estimate (log intensity, higher = more binding, comparable within an allelic series); binding signal (HOXD13 [19]): 9.44 upbm affinity estimate (log intensity, higher = more binding, comparable within an allelic series); binding signal (HOXD13 [20]): 9.57 upbm affinity estimate (log intensity, higher = more binding, comparable within an allelic series); binding signal (MSX2 [7]): 9.62 upbm affinity estimate (log intensity, higher = more binding, comparable within an allelic series); binding signal (HOXD13 [21]): 9.67 upbm affinity estimate (log intensity, higher = more binding, comparable within an allelic series); binding signal (HOXB9 [10]): 8.48 upbm affinity estimate (log intensity, higher = more binding, comparable within an allelic series); binding signal (MSX2 [12]): 9.59 upbm affinity estimate (log intensity, higher = more binding, comparable within an allelic series); binding signal (PRRX1 [22]): 9.41 upbm affinity estimate (log intensity, higher = more binding, comparable within an allelic series)

**Q.** How did the binding signal (HOXB9 [1]) turn out when CCCCCAGA was run?
**A.** 8.56 upbm affinity estimate (log intensity, higher = more binding, comparable within an allelic series)

**Q.** What about the binding signal (HOXC9 [23]) of the same sequence?
**A.** 9.67 upbm affinity estimate (log intensity, higher = more binding, comparable within an allelic series)

**Q.** And the binding signal (HOXB9 [4])?
**A.** 8.41 upbm affinity estimate (log intensity, higher = more binding, comparable within an allelic series)

**Q.** What about the binding signal (HOXC9 [24]) of the same sequence?
**A.** 9.59 upbm affinity estimate (log intensity, higher = more binding, comparable within an allelic series)

**Q.** And the binding signal (HOXC9 [25])?
**A.** 9.69 upbm affinity estimate (log intensity, higher = more binding, comparable within an allelic series)

**Q.** What about the binding signal (HOXB9 [10]) of the same sequence?
**A.** 8.47 upbm affinity estimate (log intensity, higher = more binding, comparable within an allelic series)

**Q.** What about the binding signal (HOXC9 [26]) of the same sequence?
**A.** 9.54 upbm affinity estimate (log intensity, higher = more binding, comparable within an allelic series)

**Q.** GCTCTCCC was tested. Which binding signal (HOXB9 [1]) did it give?
**A.** 8.34 upbm affinity estimate (log intensity, higher = more binding, comparable within an allelic series)

**Q.** And the binding signal (PAX4 [27])?
**A.** 9.21 upbm affinity estimate (log intensity, higher = more binding, comparable within an allelic series)

**Q.** What about the binding signal (PAX4 [28]) of the same sequence?
**A.** 9.22 upbm affinity estimate (log intensity, higher = more binding, comparable within an allelic series)

**Q.** What about the binding signal (HOXB9 [4]) of the same sequence?
**A.** 8.35 upbm affinity estimate (log intensity, higher = more binding, comparable within an allelic series)

**Q.** What about the binding signal (MSX2 [5]) of the same sequence?
**A.** 9.54 upbm affinity estimate (log intensity, higher = more binding, comparable within an allelic series)

**Q.** And the binding signal (PAX4 [29])?
**A.** 9.3 upbm affinity estimate (log intensity, higher = more binding, comparable within an allelic series)

**Q.** What about the binding signal (PAX4 [30]) of the same sequence?
**A.** 9.23 upbm affinity estimate (log intensity, higher = more binding, comparable within an allelic series)

**Q.** And the binding signal (MSX2 [7])?
**A.** 9.45 upbm affinity estimate (log intensity, higher = more binding, comparable within an allelic series)

**Q.** And the binding signal (PAX4 [31])?
**A.** 9.16 upbm affinity estimate (log intensity, higher = more binding, comparable within an allelic series)

**Q.** What about the binding signal (PROP1 [32]) of the same sequence?
**A.** 6.88 upbm affinity estimate (log intensity, higher = more binding, comparable within an allelic series)

**Q.** What about the binding signal (PROP1 [33]) of the same sequence?
**A.** 6.87 upbm affinity estimate (log intensity, higher = more binding, comparable within an allelic series)

**Q.** And the binding signal (HOXB9 [10])?
**A.** 8.35 upbm affinity estimate (log intensity, higher = more binding, comparable within an allelic series)

**Q.** And the binding signal (PROP1 [34])?
**A.** 6.53 upbm affinity estimate (log intensity, higher = more binding, comparable within an allelic series)

**Q.** And the binding signal (MSX2 [12])?
**A.** 9.57 upbm affinity estimate (log intensity, higher = more binding, comparable within an allelic series)

**Q.** What about the binding signal (PAX4 [35]) of the same sequence?
**A.** 9.27 upbm affinity estimate (log intensity, higher = more binding, comparable within an allelic series)

**Q.** Which results are given for GGAGCCAC?
**A.** binding signal (HOXB9 [1]): 8.39 upbm affinity estimate (log intensity, higher = more binding, comparable within an allelic series); binding signal (ALX4 [36]): 8.24 upbm affinity estimate (log intensity, higher = more binding, comparable within an allelic series); binding signal (ALX4 [37]): 8.19 upbm affinity estimate (log intensity, higher = more binding, comparable within an allelic series); binding signal (HOXB9 [4]): 8.65 upbm affinity estimate (log intensity, higher = more binding, comparable within an allelic series); binding signal (HOXB9 [10]): 8.65 upbm affinity estimate (log intensity, higher = more binding, comparable within an allelic series)
